Test results published in PubChem BioAssay (Tox21).
Records with an inconclusive call do not appear. Entries that show only a call come without a potency. Calls of active or inactive are those of the source. Calls follow the shape of the dose curve; as a rule, active = well fitted cell-killing curve with a large enough effect in the repeat runs; inconclusive = weak or mixed curves, or effect the other way; inactive = no such curve, though single readings can be large or run the other way.

Assay: qHTS assay to identify small molecule antagonists of the vitamin D receptor (VDR) signaling pathway - cell viability counter screen (AID 743225); also: nearly all actives have a fitted effect of over 50% in size
Conditions: VDR-bla HEK293T viability, CellTiter-Glo luminescence, 16 h; series mostly up to 61 µM
Excerpt: U.S. Tox21 Program National Center for Advancing Translational Sciences [NCATS] NIH Chemical Genomics Center [NCGC] U.S. Environmental Protection Agency [EPA] National Institutes of Environmental Health Sciences [NIEHS] National Toxicology Program [NTP] U.S. Food and Drug Administration [FDA] Tox21 Assay Overview: The vitamin D receptor (VDR), a member of nuclear hormone receptor superfamily, plays a critical role in calcium homeostasis and bone metabolism. It is also involved in cell differentiation and growth, and thrombogenicity. To identify the compounds that inhibit VDR signaling, the VDR-UAS-bla HEK 293T cell line (Invitrogen, Carlsbad, CA, USA) containing a beta-lactamase reporter gene under the control of an upstream activator sequence (UAS) was used to screen the Tox21 10K compound library. The cytotoxicity of the Tox21 compound library against the VDR-bla cell line was tested in parallel by measuring the cell viability using CellTiter-Glo assay (Promega, Madison, WI) in the same wells.
Tox21 Assay Protocol Summary: VDR-bla cells were dispensed at 2,000 cells/5 uL of assay medium per well into black wall/clear-bottom 1536-well plates using a Multidrop Combi (Thermo Fisher Scientific, Waltham, MA) dispenser. After the assay plates were incubated at a 37C and 5% CO2 for 4 h, 23 nL of compounds dissolved in DMSO, positive controls or DMSO only was transferred to the assay plate by a Pintool station (Kalypsys, San Diego, CA), followed by addition of 1 uL of 1-alpha, 25-Dihydroxy Vitamin D3 (3 nM, final concentration in the wells) using a Bioraptr Flying Reagent Dispenser (FRD) workstation (Beckman Coulter, Indianapolis, IN). The plates were incubated at 37C and 5% CO2 for 16 h, and then 1 uL of LiveBLAzerTM B/G FRET substrate was added using a Bioraptr FRD. The plates were incubated at room temperature for 2 h and fluorescence intensity was measured by an Envision plate reader (PerkinElmer, Shelton, CT). For cell viability readout that measures cytotoxicity, 3 ul/well of CellTiter-Glo reagent was added into the assay plates using a Bioraptr FRD. After 30 min incubation at room temperature, the luminescence intensity in the plates was measured using a ViewLux plate reader (PerkinElmer).

Structure (SMILES)	Potency
CCN1CCCC1CNC(=O)C(O)(c1ccccc1)c1ccccc1 (stereo not given)	inactive
CCCCCCC1CCOC1=O (stereo not given)	inactive
ClC1=C(Cl)C2(Cl)C(CBr)CC1(Cl)C2(Cl)Cl (stereo not given)	inactive
CN1C(=O)COc2c(C(=O)NC3CN4CCC3CC4)cc(Cl)cc21 (stereo not given)	inactive
ClCC1CO1 (stereo not given)	inactive
CCC(C(N)=O)N1CCCC1=O (stereo not given)	inactive
O=S1(=O)OCCO1	inactive
CCC(C)(C#N)N=NC(C)(C#N)CC (stereo not given)	inactive
N[C@@H]1C[C@H]1c1ccccc1	inactive
COc1cc(CC(C)N)cc(OC)c1OC (stereo not given)	inactive
NC(=O)CS(=O)C(c1ccccc1)c1ccccc1 (stereo not given)	inactive
CCNc1nc(Cl)nc(NC(C)(C)C)n1	inactive
O=C(Cl)c1ccccc1	inactive
CCCN1CCC[C@@H]2Cc3nc(N)ncc3C[C@H]21	inactive
CCOC(=O)c1ncn2c1CN(C)C(=O)c1c(I)cccc1-2	inactive
CCC1(c2cccc(O)c2)CCCCN(C)C1 (stereo not given)	inactive
CCN(CCO)CCn1c(Cc2ccccc2)nc2c1c(=O)n(C)c(=O)n2C	inactive
c1ccc2c(c1)CCNC2	inactive
O=C(O)c1c(Cl)ccc2cc(Cl)cnc12	inactive
CCCC(C)C1(CC)C(=O)N=C(S)NC1=O (stereo not given)	inactive

Structure (SMILES)	Potency
CCCOc1nn(C(=O)NS(=O)(=O)c2ccccc2C(=O)OC)c(=O)n1C	inactive
CC[C@H](O)C(C[C@H](C)N(C)C)(c1ccccc1)c1ccccc1	inactive
CC(Cc1ccccc1)NCCCCl (stereo not given)	inactive
O=c1[nH]oc2c1CCNC2	inactive
Cc1ccc(Cl)c(O)c1	inactive
C[C@H](CN1CCOCC1)C(C(=O)N1CCCC1)(c1ccccc1)c1ccccc1	inactive
O=C1CC(=O)NC(=O)N1	inactive
CCOC(=O)C(SP(=S)(OC)OC)c1ccccc1 (stereo not given)	inactive
C=CC1(C)OC(=O)N(c2cc(Cl)cc(Cl)c2)C1=O (stereo not given)	inactive
CNC(=O)Oc1ccccc1C(C)C	inactive
COc1cc(CCN)cc(OC)c1OC	inactive
O=C(Cl)OCc1ccccc1	inactive
COC(=O)c1ccc(CBr)cc1	inactive
C=CCN1CC[C@]23CCCC[C@H]2[C@H]1Cc1ccc(O)cc13	inactive
BrCCc1ccccc1	inactive
S=C=S	inactive
CN(C)C1CCCCC1	inactive
Cc1cc(OC(=O)N(C)C)nn1C(=O)N(C)C	inactive
CCN(CC)CCOC(=O)C(O)(c1ccccc1)c1ccccc1	inactive
C=C(Cl)CCl	inactive
